Drawing on PubChem BioAssay, this text covers composite z-score, composite Z-score and z-score for eight compounds.

SMILES strings stand for the structures. Activity calls are given as the source filed them.

One assay deals with Albumin (Bos taurus) (UniProt P02769). Kind of assay: compounds binding labelled BSA control protein – biochemical, small-molecule microarray, Alexa647 label, 635/667 nm fluorescence, artefact control for SMM control protein annotation, profiling panel (AID 1118).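 Further: score merges 667 nm emission intensity and signal-to-noise per printed compound spot.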 The following applies: BSA-A647 binding, fluorescence 635 nm, higher = more signal.
A short description of assay [1]: probe aXIP binding to arrayed compounds – biochemical, NeuroSMM set, 635/667 nm fluorescence, primary screen (AID 1119).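 Further: probe is the protein aXip251-270 applied at 1 µg/mL to compound-printed slides; binding of probe to printed compounds measured as 667 nm fluorescence plus signal to noise.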 Conditions: small-molecule microarray, higher = more signal, called active from +8 up or from −8 down.
The nature of assay [2]: probe aNOTCH3 binding on compound microarray – biochemical, small-molecule microarray, 635/667 nm fluorescence, primary screen (AID 1120).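 Further: probe is a biotin-tagged antibody raised against NOTCH3 rather than NOTCH3 protein; score merges spot fluorescence near 667 nm with spot signal to noise.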 Conditions: higher = more signal.
Assay [3] can be described thus: probe aNOTCH2 binding on compound microarray – biochemical, small-molecule microarray, 635/667 nm fluorescence, primary screen (AID 1121).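 Further: score merges feature fluorescence read at 667 nm with its signal to noise.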 Conditions: higher = more signal.
Assay [4] concerns the target Carbonic anhydrase 2 (Homo sapiens) (UniProt P00918). Kind of assay: compounds binding carbonic anhydrase 2 – biochemical, small-molecule microarray, Alexa647-labelled CAII, profiling panel (AID 1122). The following applies: CAII-A647 binding fluorescence, higher = more signal.
The nature of assay [5]: COS7 lysate on small-molecule microarray, probe aHis, 635 nm (AID 1123).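 Further: z-score combines 667nm fluorescence intensity with signal-to-noise per printed compound spot.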 Conditions: COS7 cell lysate, fluorescence, higher = more signal.
The nature of assay [6]: probe aLAP1 signal on lysate-treated microarray – cell lysate, small-molecule microarray, COS7 lysate, primary screen (AID 1124).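 Further: lysate comes from COS7 cells expressing LAP1 and is applied at 0.3 µg/mL; score merges spot fluorescence near 667 nm with signal-to-noise over triplicate slides.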 Conditions: probe aLAP1, fluorescence, higher = more signal.
The subject of another assay is Sam68 (KHDRBS1). Kind of assay: compounds binding KHDRBS1 protein – biochemical, small-molecule microarray, 635 nm fluorescence, primary screen (AID 1125).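 Further: score merges 667 nm channel intensity with signal to noise over triplicate slides.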 Conditions: higher = more signal.
For assay [7], the system named is Chordin-like protein 2 (CHRDL2). Nature of the assay: compounds binding chordin-like 2 – biochemical, small-molecule microarray, 635 nm fluorescence, primary screen (AID 1126).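 Further: printed compound slides probed with Chrdl2 protein at 4 µg/mL for 1 h at 4 C; score merges 667 nm emission intensity with signal to noise over three replicate slides.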 Conditions: fluorescence 635 nm, higher = more signal.
Assay [8] addresses Concanavalin-A (Canavalia ensiformis) (UniProt P02866). Nature of the assay: compounds binding concanavalin A lectin – biochemical, small-molecule microarray, Alexa647 label, 635 nm, artefact control for SMM control protein annotation, primary screen (AID 1127).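 Further: z combines 667 nm emission intensity with signal-to-noise across three replicate slides.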 The following applies: ConA-A647 binding fluorescence, higher = more signal.
Assay [9] in a line: compounds binding Alexa647 anti-His antibody – biochemical, small-molecule microarray, 635 nm fluorescence, artefact control for SMM control protein annotation, primary screen (AID 1128).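 Further: score merges feature fluorescence with signal-to-noise for each printed compound spot.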 The following applies: higher = more signal.
The subject of assay [10] is Human papillomavirus type 1a E7 protein (residues 1-88). Nature of the assay: HPV1a E7 small-molecule binders, primary screen, biochemical, small-molecule microarray, residues 1-88, 635 nm (AID 1129). The following applies: small-molecule microarray binding, fluorescence 635 nm; higher = more signal.
Assay [11] addresses Focal adhesion kinase 1 (Homo sapiens) (UniProt Q05397). Kind of assay: PTK2 protein binding on printed compound slides – biochemical, small-molecule microarray, 635/667 nm fluorescence, BSA, DTT, primary screen (AID 1130).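 Further: composite of spot emission at 667 nm and signal to noise over triplicate slides.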 The following applies: 635 nm fluorescence, higher = more signal.
Assay [12] has as its system Fibrinogen (Alexa647-labelled). Kind of assay: Alexa647-fibrinogen binding to printed small molecules – biochemical, small-molecule microarray, 635/667 nm fluorescence, artefact control for SMM control-protein annotation, profiling panel (AID 1131).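 Further: z-score merges 667 nm fluorescence with per-spot signal-to-noise over triplicate slides.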 The following applies: fibrinogen-A647 binding fluorescence, higher = more signal.
For assay [13], the target named is Follistatin (Homo sapiens) (UniProt P19883). Kind of assay: FST protein binding to printed compounds – biochemical, small-molecule microarray, 635/667 nm fluorescence, primary screen (AID 1132). The following applies: 635 nm fluorescence, higher = more signal.
Assay [14] deals with Fibroblast growth factor 2 (Homo sapiens) (UniProt P09038). Nature of the assay: basic fibroblast growth factor binding to printed compounds – biochemical, small-molecule microarray, 635/667 nm fluorescence, primary screen (AID 1133). Conditions: FGF2, fluorescence 635/667, higher = more signal.
The nature of assay [15]: JC-1 mitochondrial potential readout, lung cancer cells – cell-based, A549, JC-1 fluorescence, basal, 24 h, 100 nL, profiling panel (AID 1138).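 Further: A549 lung adenocarcinoma cells under basal conditions with no added stimulus; test concentration not given here.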 The following applies: higher = more signal.
A further assay has as its system Lefty1. Kind of assay: Lefty1 protein binding to printed compounds – biochemical, small-molecule microarray, 635/667 nm fluorescence, primary screen (AID 1139). The following applies: fluorescence 635/667, higher = more signal.
Assay [16] deals with wheat germ agglutinin (Triticum aestivum), Alexa647-labelled. Kind of assay: Alexa647-WGA lectin binding to printed small molecules – biochemical, small-molecule microarray, 635/667 nm fluorescence, artefact control for SMM control-protein annotation, profiling panel (AID 1140).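 Further: score merges 667 nm feature emission with signal to noise over triplicate slides.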 Conditions: WGA-A647 binding, 635 nm fluorescence, higher = more signal.
For assay [17], the target named is Luciferin 4-monooxygenase (Photinus pyralis) (UniProt P08659). Kind of assay: inhibition of purified Photinus pyralis luciferase – biochemical, luminescence, purified enzyme, 2006 set, primary screen (AID 1141).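 Further: cell-free assay with purified firefly luciferase at 100 ng per well in PBS; test concentration not given here.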 The following applies: purified firefly luciferase, SteadyGlo luminescence, 30 min; higher = more signal, called active from +8 up or from −8 down.
Chain of Luciferin 4-monooxygenase (Photinus pyralis) (P08659 whole entry, looked up): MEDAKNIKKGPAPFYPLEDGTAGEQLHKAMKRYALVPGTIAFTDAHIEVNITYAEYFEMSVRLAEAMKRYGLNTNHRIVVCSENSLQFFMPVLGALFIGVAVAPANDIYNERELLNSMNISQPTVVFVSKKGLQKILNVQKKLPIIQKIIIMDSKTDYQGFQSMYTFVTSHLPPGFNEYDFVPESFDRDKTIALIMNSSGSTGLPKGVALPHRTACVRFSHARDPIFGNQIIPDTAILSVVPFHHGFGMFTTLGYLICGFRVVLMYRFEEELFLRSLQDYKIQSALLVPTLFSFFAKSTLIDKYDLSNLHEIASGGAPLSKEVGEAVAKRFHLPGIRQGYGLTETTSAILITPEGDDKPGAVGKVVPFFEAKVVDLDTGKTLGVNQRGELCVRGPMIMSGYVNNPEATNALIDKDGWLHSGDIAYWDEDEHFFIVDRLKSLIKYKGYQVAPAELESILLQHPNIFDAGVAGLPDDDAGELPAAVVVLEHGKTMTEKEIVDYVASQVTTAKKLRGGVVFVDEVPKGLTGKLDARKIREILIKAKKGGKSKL

Chain of Fibroblast growth factor 2 (Homo sapiens) (P09038 whole entry, looked up): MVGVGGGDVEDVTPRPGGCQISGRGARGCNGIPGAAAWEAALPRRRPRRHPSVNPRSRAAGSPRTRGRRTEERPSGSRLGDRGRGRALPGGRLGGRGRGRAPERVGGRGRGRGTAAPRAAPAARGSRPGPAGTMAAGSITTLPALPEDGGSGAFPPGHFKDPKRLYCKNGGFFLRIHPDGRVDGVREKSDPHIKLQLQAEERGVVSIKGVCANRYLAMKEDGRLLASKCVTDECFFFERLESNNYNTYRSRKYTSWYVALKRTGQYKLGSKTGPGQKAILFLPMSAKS
Chain of Focal adhesion kinase 1 (Homo sapiens) (Q05397 whole entry, looked up): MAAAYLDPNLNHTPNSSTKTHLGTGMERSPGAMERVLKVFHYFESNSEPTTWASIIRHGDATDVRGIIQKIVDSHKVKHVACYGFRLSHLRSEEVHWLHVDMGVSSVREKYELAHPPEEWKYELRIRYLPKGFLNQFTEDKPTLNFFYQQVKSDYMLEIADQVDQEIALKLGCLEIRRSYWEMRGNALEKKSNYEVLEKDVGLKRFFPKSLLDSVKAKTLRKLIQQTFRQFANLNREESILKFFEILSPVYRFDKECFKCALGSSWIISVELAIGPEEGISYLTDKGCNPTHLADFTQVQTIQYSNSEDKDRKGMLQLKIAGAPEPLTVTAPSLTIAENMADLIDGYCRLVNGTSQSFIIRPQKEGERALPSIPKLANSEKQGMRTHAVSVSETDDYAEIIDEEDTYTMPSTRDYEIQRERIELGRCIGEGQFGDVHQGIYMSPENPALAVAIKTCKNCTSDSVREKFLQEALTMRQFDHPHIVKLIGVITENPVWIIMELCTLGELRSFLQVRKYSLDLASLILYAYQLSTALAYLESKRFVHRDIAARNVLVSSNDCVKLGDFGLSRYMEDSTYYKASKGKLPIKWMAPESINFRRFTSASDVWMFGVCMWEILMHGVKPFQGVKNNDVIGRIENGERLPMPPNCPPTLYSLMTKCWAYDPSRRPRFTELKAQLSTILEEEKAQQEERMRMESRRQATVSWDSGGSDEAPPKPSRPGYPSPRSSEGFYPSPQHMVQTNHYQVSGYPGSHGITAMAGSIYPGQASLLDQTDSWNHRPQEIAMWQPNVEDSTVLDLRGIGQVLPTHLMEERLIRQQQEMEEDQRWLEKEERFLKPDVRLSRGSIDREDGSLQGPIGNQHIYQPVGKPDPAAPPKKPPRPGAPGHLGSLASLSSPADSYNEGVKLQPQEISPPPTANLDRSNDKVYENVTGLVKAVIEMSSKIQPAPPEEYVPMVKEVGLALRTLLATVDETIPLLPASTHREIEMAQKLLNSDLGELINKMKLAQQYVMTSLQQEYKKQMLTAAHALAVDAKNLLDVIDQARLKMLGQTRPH
Chain of Follistatin (Homo sapiens) (P19883 whole entry, looked up): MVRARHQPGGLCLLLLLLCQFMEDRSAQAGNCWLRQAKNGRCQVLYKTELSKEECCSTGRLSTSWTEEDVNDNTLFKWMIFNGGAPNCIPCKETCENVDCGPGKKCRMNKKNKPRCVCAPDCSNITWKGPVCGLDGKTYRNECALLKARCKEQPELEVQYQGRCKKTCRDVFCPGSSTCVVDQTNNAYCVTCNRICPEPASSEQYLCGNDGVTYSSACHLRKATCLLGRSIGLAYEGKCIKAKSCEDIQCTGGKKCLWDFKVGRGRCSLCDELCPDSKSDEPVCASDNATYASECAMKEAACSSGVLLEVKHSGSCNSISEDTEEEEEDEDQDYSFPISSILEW
Chain of Albumin (Bos taurus) (P02769 whole entry, looked up): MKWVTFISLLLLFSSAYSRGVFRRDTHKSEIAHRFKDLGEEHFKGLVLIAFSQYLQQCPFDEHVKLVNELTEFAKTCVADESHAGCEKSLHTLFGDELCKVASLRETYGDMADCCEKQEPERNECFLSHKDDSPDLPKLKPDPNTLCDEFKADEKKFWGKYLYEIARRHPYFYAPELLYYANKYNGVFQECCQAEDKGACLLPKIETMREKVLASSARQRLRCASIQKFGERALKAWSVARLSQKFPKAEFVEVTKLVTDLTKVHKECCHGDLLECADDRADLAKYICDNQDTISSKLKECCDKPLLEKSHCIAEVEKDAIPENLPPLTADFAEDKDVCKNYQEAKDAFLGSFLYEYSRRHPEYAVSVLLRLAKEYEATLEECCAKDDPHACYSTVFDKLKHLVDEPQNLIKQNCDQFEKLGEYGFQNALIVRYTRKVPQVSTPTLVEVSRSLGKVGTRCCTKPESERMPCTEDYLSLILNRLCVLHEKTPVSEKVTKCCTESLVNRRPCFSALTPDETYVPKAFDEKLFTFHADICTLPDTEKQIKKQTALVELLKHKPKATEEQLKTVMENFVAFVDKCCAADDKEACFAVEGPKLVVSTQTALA
Chain of Concanavalin-A (Canavalia ensiformis) (P02866 whole entry, looked up): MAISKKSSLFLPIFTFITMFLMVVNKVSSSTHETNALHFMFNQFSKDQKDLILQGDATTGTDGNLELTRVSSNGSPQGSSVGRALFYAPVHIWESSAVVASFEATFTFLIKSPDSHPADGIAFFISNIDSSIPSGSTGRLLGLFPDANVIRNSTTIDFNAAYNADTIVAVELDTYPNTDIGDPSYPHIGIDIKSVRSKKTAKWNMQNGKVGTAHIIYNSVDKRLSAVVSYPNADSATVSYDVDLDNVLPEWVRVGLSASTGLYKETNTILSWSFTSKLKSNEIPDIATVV

For the compound `CCCCC=C[C@@H](NC(=O)c1ccccc1)c1ccccc1`, the composite z-score was 0.943 in the assay with Albumin (Bos taurus); 0.354 in [2]; -0.0785 in assay [3]; 0.561 in [4]; 2.62 in assay [5]; 0.172 in assay [6]. In addition, the composite z-score is 1.26 in the assay on Sam68 (KHDRBS1); -0.621 in [7]; 1.08 in [8]; 0.249 in assay [9]; 1.18 in [10]; 1.43 in [11]. Further, the composite z-score in [12] is 0.987; in [13], 0.527; in [14], -0.79; with Lefty1 it was 0.4; in [16], 0.68. Moreover, the composite Z-score in [1] was -0.176 (inactive). Moreover, the z-score was -0.584 in assay [15] and 0.965 (inactive) in assay [17].
As to `COC(=O)[C@@]1(Cc2ccc(F)cc2)[C@H]2c3cc(C(=O)N(C)C)n(Cc4c(CO)[nH]cc(C)c4=O)c3C[C@H]2CN1C(=O)c1ccccc1`, the composite z-score with Albumin (Bos taurus) stood at 0.569; in [2], 0.26; in assay [3] it was 0.224; in assay [4] it was 0.866; in assay [5], 0.816; in assay [6], 1.41. Also, the composite z-score in the assay on Sam68 (KHDRBS1) is -0.279; in [7] it was 0.146; in assay [8], -0.189; in assay [9], 0.394; in assay [10], 0.453; in assay [11], 0.0551. Besides, the composite z-score in assay [12] was -0.466; in assay [13] it was -0.198; in assay [14], -0.197; in the assay with Lefty1, -0.0191; in assay [16], 0.406. Also, the composite Z-score in [1] is 0.266 (inactive). The z-score in assay [15] was 0.932; in assay [17], 0.593 (inactive).
In the case of `C=CCNC(=O)[C@H]1[C@@H]2C(=O)O[C@@H](c3ccccc3)[C@@H](c3ccccc3)N2[C@@H](c2ccc(O)cc2)[C@]12C(=O)N(C(=O)OCCOC)c1ccc(C#CCC(C(=O)OC)C(=O)OC)cc12`, the composite z-score is 0.675 with Albumin (Bos taurus); 0.0904 in [2]; -0.154 in assay [3]; 0.378 in [4]; 2.05 in assay [5]; 0.775 in [6]. For the same compound, the composite z-score is 1.3 with Sam68 (KHDRBS1); 0.822 in assay [7]; 0.96 in assay [8]; 0.724 in assay [9]; 1.13 in assay [10]; 0.439 in [11]. In addition, the composite z-score in [12] was determined as 0.858; in [13] it was 1.32; in assay [14], 1.5; with Lefty1, 0.836; in assay [16], 0.856. The composite Z-score in [1] is 1.04 (inactive). The z-score in assay [15] was -1.74; in [17], 0.315 (inactive).
On to `O=C1[C@@]23C=C(Br)[C@H](C[C@@H]2COC3)[C@@]12CO2`, for which the composite z-score was -0.512 in the assay with Albumin (Bos taurus); 0.147 in assay [2]; -0.153 in assay [3]; -0.0903 in assay [4]; 0.301 in [5]; -0.0796 in assay [6]. For the same compound, the composite z-score in the assay with Sam68 (KHDRBS1) came out at 0.206; in [7], 0.532; in assay [8] it was 0.459; in assay [9], 0.192; in [10], 0.247; in assay [11] it was 0.0493. Besides, the composite z-score was 0.161 in assay [12]; 0.397 in [13]; 0.423 in assay [14]; 0.414 in the assay on Lefty1; 0.0439 in [16]. The composite Z-score in [1] is 0.395 (inactive). Moreover, the z-score in assay [15] was -0.0605; in assay [17], 0.44 (inactive).
As for `CC1(C)C(=O)C(c2ccccc2)=C2CN3C(=O)N(CCc4ccccc4)C(=O)C3(Cc3ccc(C(F)(F)F)cc3)C=C21` (stereo not given), the composite z-score in the assay with Albumin (Bos taurus) was determined as 0.925; in [2] it was 0.561; in [3], 0.306; in assay [4], 0.581; in assay [5] it was 2.1; in [6], 0.014. For the same compound, the composite z-score in the assay on Sam68 (KHDRBS1) is 0.764; in [7], -1.06; in assay [8] it was 0.702; in [9] it was 0.478; in assay [10], 1.21; in assay [11], 1.32. Also, the composite z-score in [12] is 0.414; in assay [13], 0.376; in assay [14], -0.729; in the assay on Lefty1, -0.285; in assay [16] it was 0.57. Further, the composite Z-score in [1] was -0.301 (inactive). In addition, the values for the z-score in assay [15] and in assay [17] were 0.37 and 1.24 (inactive), respectively.
Take `COc1ccc(CCNC(=O)[C@@]2(Cc3ccccc3I)c3ccccc3C(=O)N(Cc3ccccc3Cl)[C@H]2c2ccc(CO)cc2)cc1`: the composite z-score in the assay with Albumin (Bos taurus) is -0.41; in assay [2] it was 0.385; in assay [3], 0.111; in [4] it was 0.731; in assay [5] it was 1.34; in assay [6], 0.529. Besides, the composite z-score in the assay on Sam68 (KHDRBS1) was 0.576; in assay [7], -0.311; in assay [8], 0.555; in assay [9], 0.0199; in [10], 0.899; in assay [11] it was 0.196. Moreover, the composite z-score was 0.0632 in assay [12]; 0.0376 in assay [13]; 0.0031 in assay [14]; -0.321 with Lefty1; 0.0638 in assay [16]. In assay [1], the composite Z-score was 1.24 (inactive). Besides, the z-score in [15] was 0.311; in [17], -0.0513 (inactive).
For the compound `COc1cc2c(cc1O)C(c1ccc(CN3CCCC3)cc1)N(C)CC2` (stereo not given), the composite z-score was 0.462 with Albumin (Bos taurus); -0.173 in assay [2]; -0.127 in assay [3]; 0.359 in [4]; -0.138 in assay [5]; 2.24 in assay [6]. In addition, the composite z-score in the assay on Sam68 (KHDRBS1) was -0.645; in [7], -1.26; in assay [8] it was 0.113; in [9], -1.52; in assay [10] it was -2.03; in assay [11] it was -0.489. In addition, the composite z-score in assay [12] was 0.109; in assay [13], -0.843; in [14], -0.324; with Lefty1, -1.17; in [16] it was 0.434. In assay [1], the composite Z-score is 0.142 (inactive). The z-score in [15] is 0.563; in [17] it was -0.831 (inactive).
In the case of `Cc1ccc(S[C@]2(C(=O)NCc3ccccc3)CC(=O)N(Cc3cc(C(F)(F)F)cc(C(F)(F)F)c3)[C@@H]2c2ccc(CO)cc2I)cc1`, the composite z-score was -0.618 with Albumin (Bos taurus); -0.338 in assay [2]; -0.161 in [3]; 0.699 in [4]; 0.67 in [5]; 0.0779 in [6]. The composite z-score in the assay with Sam68 (KHDRBS1) was -0.191; in [7] it was -1.77; in assay [8], -1.54; in [9], -1.1; in assay [10], -0.774; in assay [11], 0.438. The composite z-score in assay [12] was -0.885; in [13], -1.18; in assay [14] it was -1.45; in the assay with Lefty1 it was -1.25; in assay [16], -0.799. The composite Z-score in assay [1] is -0.244 (inactive). The z-score is 1.61 in [15] and -0.461 (inactive) in assay [17].
